# Screening data: PubChem BioAssay, National Center for Advancing Translational Sciences (NCATS)
# Most compounds without a hit are left out; they make up all but 2.1% or so of the library.
# TDP-43 yeast inh – TDP-43 toxicity inhibition in yeast | TDP-43 expressing yeast growth rescue, BacTiter-Glo, 24 h | Potency, µM (highest dose often 46.1 µM), most hits filed as activators | hit rate 1.8% among 410,000; also: nearly all actives have a fitted effect of over 50% in size
#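 Cell-based yeast growth screen: TDP-43 expression induced in galactose, inoculum OD600=0.02 after raffinose pregrowth to mid-log. Read-out BacTiter-Glo luminescence at 24 hr, 30 deg C; inhibition of toxicity seen as signal increase.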
# aSyn rescue – alpha-synuclein toxicity inhibition in yeast; Potency, µM (doses to about 46.1 µM), hits mostly activators; Yeast expressing alpha-synuclein, growth rescue, BacTiter-Glo, 24 h; hit rate 0.14% among 370,000; also: nearly all actives have a fitted effect of over 65% in size
#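 Galactose-induced alpha-syn yeast (OD600=0.02, raffinose-pregrown) + pinned cpd, 24 hr, 30 deg C; growth by BacTiter-Glo luminescence. Growth restoration scores as activation.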
# FUS yeast rescue – FUS proteinopathy suppression in yeast; Potency, µM (doses to about 76.6 µM), most hits filed as activators; AID 1347120; hit rate 0.24% among 390,000; S. cerevisiae FUS-expressing, growth rescue, OD600, 24 h; also: nearly all actives have a fitted effect of over 55% in size
#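 Galactose (2%) drives FUS expression in yeast precultured in raffinose; seeding density OD 0.005. Test compounds incubated 24hr at 30C and 99% humidity before absorbance at 600 nm was measured.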
# Abeta rescue – restores growth of yeast expressing A-beta42 peptide; Potency, µM (highest dose often 46.1 µM), usual class: activators; AID 1347071; hit rate 0.063% among 410,000; yeast expressing A-beta42, growth rescue, OD600, 48 h; response scale: 0% DMSO, 100% iron-clioquinol control; also: nearly all actives have a fitted effect of over 55% in size
#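 Growth rescue measured by 600 nm absorbance after 48 h yeast culture at 30 C with compound. Values normalized between DMSO and an equimolar ferric chloride plus clioquinol control.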
# Numbers stand for hits; - = inactive; ? = inconclusive; . = no result given. Calls follow the shape of the dose curve; as a rule, active = well fitted curve in the direction sought with a large enough effect; inconclusive = small, poorly fitted or top-dose-only effect, or another doubt; inactive = no such curve, though single readings can be large; an effect the other way counts as inactive or inconclusive.
SMILES,TDP-43 yeast inh,aSyn rescue,FUS yeast rescue,Abeta rescue
CCOc1ccc(S(=O)(=O)Nc2nc3ccccc3nc2Cl)cc1,22.4µM,-,-,-
Cc1ccc(C(=O)Oc2ccc(Cl)c3cccnc23)cc1[N+](=O)[O-],?,-,.,-
OC(c1ccc(F)c(F)c1)c1nc(-c2ccc(Cl)cc2)cs1 (configuration not stated),?,?,-,-
OCCNc1nc(SCc2ccccc2)nc2sc3c(c12)CCC3,10µM,-,.,-
O=C(c1ccc(CS(=O)c2ccccc2Cl)o1)N1CCN(c2ccccc2F)CC1 (configuration not stated),13µM,.,-,-
Nc1nc2cc(Cl)c(Br)cc2o1,20µM,-,.,-
CC(=O)Nc1c(-c2ccc(F)cc2)nc2ncccn12,.,.,-,.
CCn1c(SCc2ccc(F)cc2)nc2c(c1=O)SCC2,18µM,-,-,-
COc1cc(NC(=O)CCC(=O)O)nc(OC)n1,-,-,-,-
Cc1csc(NC(=O)c2cc3c(s2)CCCCC3)n1,-,-,-,-
Cc1[nH]c2ccccc2c1C(=O)CNc1ccc(Br)cc1,.,-,.,.
CCOC(=O)Cc1csc(NC(=O)COc2ccccc2OCC)n1,11µM,.,-,-
O=C(NCCc1ccc(Cl)cc1)c1ccc(CSCc2cccc(Cl)c2)o1,20µM,.,-,-
Nc1ncnc2c1ncn2[C@@H]1O[C@H](COP(=O)(O)OP(=O)(O)OP(=O)(O)OP(=O)(O)OC[C@@H]2O[C@H](n3cnc4c(N)ncnc43)[C@@H](O)[C@H]2O)[C@@H](O)[C@H]1O,.,7.3µM,.,.
Cc1cc(Cl)ccc1NC(=O)C1CCCN1C(=O)c1cccs1 (configuration not stated),-,-,-,-
CCc1ccccc1NC(=O)CSc1nnc2ccc3ccccc3n12,?,.,-,-
COc1ccc(-c2nc(CSCC(=O)N3CCN(c4cccc(C)c4C)CC3)c(C)o2)cc1OC,?,.,25µM,-
COc1cccc(CC2CC(=O)N(CCc3ccc4c(c3)OCO4)C2=O)c1 (configuration not stated),20µM,-,-,-
CN(Cc1ccc(Cl)cc1Cl)C(=O)CNC(=O)c1ccco1,-,-,-,-
O=C(Nc1ccc(F)cc1F)C1CCCN1S(=O)(=O)c1cccnc1 (configuration not stated),.,.,-,.
COC(=O)c1sccc1NC(=O)Nc1cccc(Cl)c1Cl,-,-,-,-
CN(CC(=O)Nc1ccc(Cl)c(C(F)(F)F)c1)C(=O)c1ccc(N2CCOCC2)c([N+](=O)[O-])c1,-,-,32µM,-
O=[N+]([O-])c1ccc2[nH]c(O)c(N=NC(=S)Nc3cccnc3)c2c1,10µM,-,-,-
CC(C)(C)C1CCc2nc(NC(=O)Cc3ccc(Cl)cc3)sc2C1 (configuration not stated),-,.,-,?
CCCCOC(=O)c1cccc(NC(=O)CCC(=O)O)c1,-,-,-,-
SMILES,TDP-43 yeast inh,aSyn rescue,FUS yeast rescue,Abeta rescue
CCOC(=O)c1c(-c2ccccc2)oc2ccc(O)cc12,?,-,-,-
Cc1c(C(=O)N2CCN(S(=O)(=O)c3ccccc3)CC2)oc2ccccc12,15.8µM,-,-,-
O=S(=O)(Nc1ccc(N2CCOCC2)cc1)c1c(F)cc(F)cc1Br,?,22.4µM,-,-
CSc1nc2ccc(NS(=O)(=O)c3c(Cl)cccc3Cl)cc2s1,10µM,-,.,-
CCCOc1ccc(F)cc1-c1cc(C(=O)NCc2ccccc2)[nH]n1,?,-,-,-
O=S(=O)(Nc1ccc(Cl)cn1)c1ccc(Cl)cc1,11µM,-,-,-
COc1nnc(-c2ccc(N3CCCCC3)c(NC(C)=O)c2)c2ccccc12,22µM,-,-,-
CCOC(=O)Cc1csc(NC(=O)COc2c(C)cccc2C)n1,-,-,-,-
CC(=O)/C=C1\OCc2cc(OCc3ccccc3)ccc21,10µM,-,-,-
CCOCc1nnc(NC(=O)c2ccc3c(c2)OCO3)s1,-,-,-,-
O=C(NCc1ccccc1Cl)C1CCC(CNS(=O)(=O)c2cccc3cccnc23)CC1 (configuration not stated),.,.,-,.
COCc1nnc(NC(=O)c2ccc(S(=O)(=O)N3CCCc4ccccc43)cc2)o1,?,?,?,-
O=C(COC(=O)/C=C/c1ccc(Cl)cc1)NC1CC1,35.5µM,-,-,-
O=C(CSc1nc2ccccc2nc1Cc1ccc(Cl)cc1)N1CCCCC1,-,.,?,-
O=C(OCc1cn(Cc2ccccc2)nn1)N1CCCC1,.,.,-,.
COc1cc(/C=C/C(=O)c2ccc3c(c2)OCCO3)cc(Br)c1OCC(=O)N(C)C,25µM,-,?,-
Cc1ccc(S(=O)(=O)CCC(=O)c2ccc(O)cc2O)cc1,14µM,-,-,-
C/C(=N/Nc1cc(-c2ccccc2)nc(-c2ccccc2)n1)c1ccc(O)cc1,?,-,.,-
O=C(OCn1nnc2ccccc2c1=O)c1ccc2ncsc2c1,11µM,?,-,-
O=C(Nc1nnc(C2CC2)o1)c1ccc(S(=O)(=O)N2CCCc3ccccc32)cc1,18µM,?,-,?
Cc1cc(S(=O)(=O)c2ccc([N+](=O)[O-])cn2)ccc1Br,1µM,-,-,-
Oc1ccc(Cc2ccccc2Cl)c(O)c1,13µM,-,-,-
CN(C)c1ccc2c(=O)c3ccccc3oc2n1,16µM,?,-,-
COc1ccc(OC)c(-c2cc(C(=O)N3CCc4ccccc4C3)no2)c1,-,-,-,-
COc1ccc(CNc2nc(NCc3ccc(OC)cc3)n(S(C)(=O)=O)n2)cc1,-,-,-,-
SMILES,TDP-43 yeast inh,aSyn rescue,FUS yeast rescue,Abeta rescue
Cc1ccc(S(=O)(=O)N2O[C@@H](c3ccccc3)C[C@H]2CON2C(C)(C)CCCC2(C)C)cc1,.,.,-,.
CN(C)c1ccc(/C=C\C=C/c2ccnc3ccccc23)cc1,.,-,.,.
CC1(C)C(=O)C=CC(=O)C(C)(C)C(=O)C=CC(=O)C(C)(C)C2=CC=C(O2)C(C)(C)C(=O)C=CC1=O,16µM,-,.,-
Cc1cc(=O)oc2cc(OCCCC[n+]3ccccc3)ccc12,-,-,-,-
COc1ccc(-c2nc(CN3CCC(C(=O)NCc4ccc(F)cc4)CC3)c(C)o2)cc1OC,-,.,-,-
COc1ccc(NC(=O)CN(C)C(=O)c2cc3c(s2)CCCCC3)cc1,28µM,-,-,-
CCOC(=O)CC[C@H]1CC[C@]2(CCCN(S(C)(=O)=O)C2)O1,.,.,-,.
